The whole screen tested about 16,000 compounds, of which about 2,600 (16%) were called active. About 20% were inconclusive and are not listed. Calls follow the shape of the dose curve; as a rule, active = well fitted curve in the direction sought with a large enough effect; inconclusive = small, poorly fitted or top-dose-only effect, or effect the other way; inactive = no such curve, though single readings can be large or run the other way. The entries come from a sample that favours actives as a whole.
Target: Cytochrome P450 2D6 (Homo sapiens) (UniProt P10635)
Sequence (P10635 whole entry, looked up): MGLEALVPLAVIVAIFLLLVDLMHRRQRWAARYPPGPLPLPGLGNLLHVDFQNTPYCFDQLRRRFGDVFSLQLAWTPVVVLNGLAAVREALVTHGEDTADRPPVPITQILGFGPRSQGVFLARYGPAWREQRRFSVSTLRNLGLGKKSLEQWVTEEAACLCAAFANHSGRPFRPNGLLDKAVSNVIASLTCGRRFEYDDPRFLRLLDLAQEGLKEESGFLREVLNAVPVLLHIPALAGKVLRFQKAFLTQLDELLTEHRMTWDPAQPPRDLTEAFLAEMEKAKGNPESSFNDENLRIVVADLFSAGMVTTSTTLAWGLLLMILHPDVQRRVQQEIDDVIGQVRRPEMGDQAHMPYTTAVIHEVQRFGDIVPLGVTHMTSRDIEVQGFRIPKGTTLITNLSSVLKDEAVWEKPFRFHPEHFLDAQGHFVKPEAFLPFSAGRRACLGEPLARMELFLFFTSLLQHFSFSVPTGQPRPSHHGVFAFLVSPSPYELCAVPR
Test: Cytochrome panel assay with activity outcomes
Conditions: recombinant CYP, pro-luciferin dealkylation, luminescence, p450-cyp2d6; series mostly up to 57.1 µM; activity, negative = inhibition: at the top concentration
% is scaled to controls: 0 for no effect and ±100 for the full control effect.

Question: Which “activity, negative = inhibition” value does the source give for `Cc1cc(OCC(=O)OC(C)C)c2c3c(c(=O)oc2c1)CCCC3` here?
Answer: -19.9% (inactive)

Question: How did the “activity, negative = inhibition” value turn out when `COc1ccc(C(=O)c2c(C)n(CCN3CCOCC3)c3cc(I)ccc23)cc1` was run?
Answer: 6.13% (inactive)

Question: Which AC50 does the source give for `CN(CCc1ccc(Cl)c(Cl)c1)[C@H]1CCCC[C@H]1N1CCCC1` here?
Answer: 0.00631 µM (active)

Question: How did the “activity, negative = inhibition” value turn out when `CCOC(=O)c1cncn1[C@H](C)c1ccccc1` was run?
Answer: -4.57% (inactive)

Question: Which activity, negative = inhibition does the source give for `CCC(=O)O[C@H]1CC[C@H]2[C@@H]3CCC4=CC(=O)CC[C@]4(C)[C@H]3CC[C@]12C` here?
Answer: -8.4% [at 25.6 µM] (inactive)

Question: `O=C(O)CS(=O)(=O)C(c1ccccc1)c1ccccc1` was tested. Which activity, negative = inhibition did it give?
Answer: 8.36% [at 11.4 µM] (inactive)

Question: For `C[C@@H](Cc1ccccc1)NCCC(c1ccccc1)c1ccccc1`, which AC50 is on record?
Answer: 0.01 µM (active)

Question: `O=C1c2cc([N+](=O)[O-])ccc2-c2ccc3c4ccc5c6c(ccc(c7ccc1c2c73)c64)C(=O)c1cc([N+](=O)[O-])ccc1-5` was tested. Which activity, negative = inhibition did it give?
Answer: -6.4% [at 11.4 µM] (inactive)

Question: Which “activity, negative = inhibition” value does the source give for `C[Se]C[C@@H](N)C(=O)O` here?
Answer: 15.1% (inactive)

Question: How did the “activity, negative = inhibition” value turn out when `O=c1cc(-c2ccc(O)cc2)oc2cc(O)cc(O)c12` was run?
Answer: 5.24% (inactive)

Question: With `COC(=O)[C@@]1(Cc2ccc(F)cc2)[C@H]2c3cc(C(=O)N(C)C)[nH]c3C[C@H]2CN1C(=O)c1ccccc1` as the molecule, how does the “activity, negative = inhibition” value read?
Answer: -16.4% (inactive)

Question: For `CC(=O)[C@@H]1CC[C@@H]2[C@@H]3CC=C4C[C@H](OS(=O)(=O)O)CC[C@@]4(C)[C@H]3CC[C@]21C`, which “activity, negative = inhibition” value is on record?
Answer: -8.1% (inactive)

Question: How did the “activity, negative = inhibition” value turn out when `C[C@@H]1OC=C2[C@@H](O)[C@H]3O[C@H]3C(=O)[C@@]23[C@H]1[C@H]1C2=C([C@@H](O)[C@H]4O[C@@H]4C2=O)[C@@H]3O[C@@H]1C` was run?
Answer: 1.81% [at 11.4 µM] (inactive)

Question: With `O=C(c1ccccc1)[C@H]1[C@H](c2ccccc2[N+](=O)[O-])N1C1CCCCC1` (stereo partly specified) as the molecule, how does the “activity, negative = inhibition” value read?
Answer: -1.09% [at 11.4 µM] (inactive)

Question: Which “activity, negative = inhibition” value does the source give for `CCC(=Nc1cc(OC)ccc1OC)c1c(O)[nH]c(=O)[nH]c1=O` here?
Answer: -20% (inactive)

Question: How did the “activity, negative = inhibition” value turn out when `NC(=O)CI` was run?
Answer: -9.38% (inactive)

Question: For `NC[C@@H](O)CSP(=O)(O)O`, which activity, negative = inhibition is on record?
Answer: 3.14% [at 11.4 µM] (inactive)

Question: `c1cc(N2CCCC3(CCNCC3)C2)ccn1` was tested. Which AC50 did it give?
Answer: 10 µM (active)

Question: How did the “activity, negative = inhibition” value turn out when `CC(C)(C)c1cc(C=C(C#N)C#N)cc(C(C)(C)C)c1O` was run?
Answer: -11.6% (inactive)

Question: For `C[N+]1(C)CCO[C@@](O)(c2ccc(-c3ccc([C@]4(O)C[N+](C)(C)CCO4)cc3)cc2)C1`, which “activity, negative = inhibition” value is on record?
Answer: -1.61% (inactive)

Question: `N[C@H](CP(=O)(O)O)C(=O)O` was tested. Which “activity, negative = inhibition” value did it give?
Answer: -6.71% (inactive)

Question: `C[C@@]12CC[C@H](O[C@@H]3O[C@H](CO)[C@@H](O)[C@H](O)[C@@H]3O)C[C@@H]1CC[C@H]1[C@H]2CC[C@@]2(C)[C@@H](C3=CCOC3=O)CC[C@]12O` was tested. Which “activity, negative = inhibition” value did it give?
Answer: -0.449% [at 11.4 µM] (inactive)

Question: With `Cn1cc(C(=O)C(=O)N[C@H]2CN3CCC2CC3)c2ccccc21` as the molecule, how does the AC50 read?
Answer: 0.0631 µM (active)

Question: With `Cc1nc(N)sc1CCN` as the molecule, how does the “activity, negative = inhibition” value read?
Answer: -0.208% (inactive)

Question: With `COC1=C(C)C(=O)c2c(c(COC(N)=O)c3n2C[C@@H]2[C@@H]3N2C)C1=O` (stereo partly specified) as the molecule, how does the AC50 read?
Answer: 1.58 µM (active)

Question: How did the “activity, negative = inhibition” value turn out when `C[C@@]12CC[C@H]3[C@@H](CCC4=C(O)C(=O)CC[C@]43C)[C@H]1CCC2=O` was run?
Answer: -13.5% (inactive)

Question: `CC(=O)O/C(=C1/C[C@H]2[C@@H]3CC=C4C[C@@H](OC(C)=O)CC[C@]4(C)[C@@H]3CC[C@]2(C)C1=O)C(F)(F)F` was tested. Which “activity, negative = inhibition” value did it give?
Answer: -5.95% [at 11.4 µM] (inactive)

Question: How did the “activity, negative = inhibition” value turn out when `CC(C)[C@@H]1CN[C@H](C(=O)O)[C@@H]1CC(=O)O` was run?
Answer: 3.37% (inactive)

Question: For `C[C@@H]1O[C@H](C[N+](C)(C)C)CS1`, which “activity, negative = inhibition” value is on record?
Answer: 4.31% (inactive)

Question: For `Cc1ccc2c(c1)N(CCC(=O)N1CCC3(CC1)OCCO3)C(=O)C(C)O2` (stereo unspecified), which “activity, negative = inhibition” value is on record?
Answer: -27.8% (inactive)

Question: For `N=C1c2ccccc2CN1NC(=O)c1ccc(F)cc1`, which AC50 is on record?
Answer: 1.26 µM (active)

Question: How did the “activity, negative = inhibition” value turn out when `CC(=O)OC1=CC2=CC[C@H]3[C@H]4CCC(=O)[C@@]4(C)CC(=O)[C@]3(S)[C@]2(C)CC1` was run?
Answer: 0.557% [at 11.4 µM] (inactive)

Question: With `O=C(O)CN1CCN(CC(=O)O)CC(=O)[O][Hg][O]C(=O)C1` as the molecule, how does the AC50 read?
Answer: 3.16 µM (active)

Question: Which “activity, negative = inhibition” value does the source give for `COC[C@H]1OC(=O)c2coc3c2[C@@]1(C)C1=C(C3=O)[C@H]2CCC(=O)[C@@]2(C)C[C@H]1OC(C)=O` here?
Answer: -0.794% (inactive)

Question: Which “activity, negative = inhibition” value does the source give for `CC(C)n1cnc2c(C(=O)N[C@H]3CN4CCC3CC4)cc(Cl)cc21` here?
Answer: 3.65% (inactive)

Question: For `CCCn1c(C)c(C(=O)c2cccc3ccccc23)c2ccccc21`, which “activity, negative = inhibition” value is on record?
Answer: -2.05% (inactive)

Question: How did the “activity, negative = inhibition” value turn out when `C=C1CC[C@H](O)C/C1=C/C=C1\CCC[C@]2(C)[C@H]1CC[C@H]2[C@@H](C)CCCC(C)C` was run?
Answer: 3.42% [at 25.6 µM] (inactive)

Question: With `C[C@]12CC[C@H]3c4ccc(O)cc4CC[C@@H]3[C@H]1CC[C@@H]2OP(=O)(O)O` as the molecule, how does the activity, negative = inhibition read?
Answer: 11.2% [at 11.4 µM] (inactive)

Question: How did the activity, negative = inhibition turn out when `C[C@H]1CC[C@]2(OC1)O[C@@H]1C[C@@H]3[C@@H]4CC[C@H]5C[C@@H](O)CC[C@]5(C)[C@@H]4CC(=O)[C@@]3(C)[C@H]1[C@@H]2C` was run?
Answer: 3.5% [at 25.6 µM] (inactive)

Question: With `Cc1noc(C)c1C(=O)N1CCC2(CCCN(CC(C)C)C2)CC1` as the molecule, how does the AC50 read?
Answer: 12.6 µM (active)

Question: With `c1ccc(CCN2CCOCC2)nc1` as the molecule, how does the activity, negative = inhibition read?
Answer: 13.9% [at 11.4 µM] (inactive)

Question: For `[N-]=[N+]=NCC(=O)c1c[nH]c(=O)[nH]c1=O`, which “activity, negative = inhibition” value is on record?
Answer: 8.7% [at 11.4 µM] (inactive)

Question: How did the AC50 turn out when `COc1ccc2c(c1)C13CCCC[C@@H]1C(C2)N(C)CC3` (stereo partly specified) was run?
Answer: 3.98 µM (active)

Question: `O=C(Nc1ccc(Cl)cc1C(=O)c1ccccc1)c1ccco1` was tested. Which “activity, negative = inhibition” value did it give?
Answer: -13.7% (inactive)

Question: How did the “activity, negative = inhibition” value turn out when `C/C(=N\OC(=O)NC(C)C)c1sc(-c2ccccc2)nc1C` was run?
Answer: -28.9% (inactive)

Question: With `N[C@H](Cn1ccc(=O)[nH]c1=O)C(=O)O` as the molecule, how does the AC50 read?
Answer: 3.98 µM (active)

Question: Which “activity, negative = inhibition” value does the source give for `CN1CCc2cc(O)cc3c2[C@H]1Cc1ccc(O)c(O)c1-3` here?
Answer: -16% (inactive)

Question: With `CC(C)C[C@H]1C(=O)N2CCC[C@@H]2[C@@]2(O)O[C@](NC(=O)[C@@H]3C=C4c5cccc6[nH]cc(c56)C[C@@H]4N(C)C3)(C(C)C)C(=O)N12` as the molecule, how does the activity, negative = inhibition read?
Answer: -5.32% [at 25.6 µM] (inactive)

Question: With `COCCn1c(SCc2nc3sc(C(=O)OC)c(C)c3c(=O)[nH]2)nc2ccccc21` as the molecule, how does the AC50 read?
Answer: 10 µM (active)

Question: How did the AC50 turn out when `CCOC(C(=O)OCCCN(CC)CC)(c1ccccc1)c1ccccc1` was run?
Answer: 2 µM (active)

Question: How did the “activity, negative = inhibition” value turn out when `O=C(O)CC[N+](=O)[O-]` was run?
Answer: 7.9% (inactive)
